From ChEMBL document CHEMBL4513216, “Probing the Open Global Health Chemical Diversity Library for Multistage-Active Starting Points for Next-Generation Antimalarials” (ACS Infect Dis, 2020)
In all, about 65,000 compounds went through this assay and about 2,100 (3.2%) showed an effect of 50% or more. The median lay at about -52%. The list comes from a sample in which strong results are over-represented; it also holds similar structures and randomly drawn compounds.

tested on: Plasmodium falciparum; assay: Screen against P. falciparum Asexual Blood Stage (ABS), at 5uM; format: functional, Dd2; details: tested at 5 uM

Row | SMILES | INHIBITION [%]
1 | CN(C)c1ccc(C(CNS(=O)(=O)c2cccs2)N2CCCC2)cc1 (stereo unspecified) | 54.2
2 | O=C(c1cnco1)N1CCC(Cc2cnc3ccccc3c2)CC1 | -56.6
3 | Cc1ccc(Oc2c(F)cccc2OC[C@@H](N)CC(C)C)cc1 | 65.9
4 | COc1ccccc1C1(CNc2cn[nH]c(=O)c2Cl)CC1 | -7.64
5 | N#Cc1ccc(N2CCCC3(CCN(c4cccnc4)CC3)C2)cc1 | -71.3
6 | COCCN1C[C@H]2[C@@H](C1)N(Cc1ccc(C)o1)CC[C@H]2OC | -41.6
7 | c1cc(CC2CCCNC2)nc(NCCc2cnccn2)c1 (stereo unspecified) | -96.3
8 | Fc1cccc(N2CCCC3(CN(Cc4cccnc4)CCO3)C2)c1 (stereo unspecified) | 66
9 | COCCN1CCN(C(=O)NC2CC2)Cc2ccc(C)nc21 | -51.3
10 | Cn1nc(CN2CCCC2)c2c1CN(CC1CC1)CC2 | -16.8
11 | Cc1ccc(CN(CCCN2CCOCC2)Cc2cnn(C)c2)o1 | -2.55
12 | OC(CNc1ncnc2c1CCNCC2)C(F)(F)F (stereo unspecified) | -178
13 | COc1cc(CNCc2ccnc(N3CCOCC3)c2)cc(OC)c1 | -50.4
14 | CN(C)CC1(O)CCN(S(=O)(=O)c2ccc(F)c(F)c2)C1 (stereo unspecified) | 20.7
15 | CCC1c2ccccc2CCN1CCCS(C)(=O)=O (stereo unspecified) | -4.08
16 | Cn1cc(C2CCCN2CCCn2c(=O)oc3ccccc32)cn1 (stereo unspecified) | 8.65

Row | SMILES | INHIBITION [%]
17 | COCCN1CCC(CNC(=O)c2cc(Cl)c[nH]2)CC1 | -2.76
18 | NCCc1nc(N(Cc2cncs2)C2CC2)c2ccccc2n1 | -30.2
19 | Cc1cc(C)nc(NCCC(=O)Nc2ccc(Cn3cncn3)cc2)n1 | -92
20 | O=C(C(CNCc1ccccn1)c1ccccc1)N1CCOCC1 (stereo unspecified) | -29.2
21 | CC(C)c1ccc(CNC(C)c2ccc(S(C)(=O)=O)cc2)cc1 (stereo unspecified) | 53.6
22 | CCCc1nc(N2CCN(Cc3ccccn3)CC2)c2cnn(C)c2n1 | 19.2
23 | Cn1cc(NC(=O)N2CCCC2c2cccnc2)ccc1=O (stereo unspecified) | -8.15
24 | CCN(CC)C(=O)C1CCCN1C(=O)c1cccc(-n2cnnn2)c1 (stereo unspecified) | -72.5
25 | Cc1ccc2c(c1)CN(C(=O)c1ccncc1)C(CN(C)C)CO2 (stereo unspecified) | 13
26 | COc1cccc(C2(C(=O)NC3CCc4nccn4C3)CCCC2)c1 (stereo unspecified) | 53.3
27 | COc1cccc(F)c1CN1CCC(c2nc(C)cc(C)n2)C1 (stereo unspecified) | 23.3
28 | CCn1cc2c(n1)CN(Cc1cnn(C)c1)CC2COCC1CC1 (stereo unspecified) | -28.3
29 | COc1c(CNCc2cccnc2N2CCN(C)CC2)c(C)nn1C | -95.3
30 | Cc1nc(CN2CCCC(NCc3cccc4ccccc34)C2)no1 (stereo unspecified) | 58.3
31 | O=C(NCCC1=CCCCC1)NC1CCCc2c1cnn2CCO (stereo unspecified) | -134
